From PubChem BioAssay
HIV Env fusion – HIV envelope-mediated fusion inhibition | inhibition, % at 12.3 µM | HeLa-JRFL Env/CEM21 cell fusion, luciferase | 360,000 compounds, 1.1% hits;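 active = mean replicate inhibition score of at least 50 and every replicate individually at or above 50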
PAX8 inh HTS – PAX8 transcriptional activity inhibition. RMG-I TPO-luciferase reporter, SteadyGlo, 24 h. inhibition, % at 12.6 µM. 360,000 compounds, 1.2% hits. AID 652154;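 active = mean replicate inhibition at least 60% with every replicate also reaching 60%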;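 also: luciferase light reporting Pax8 driven TPO promoter activity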
miR-122 sensor – blocks miR-122 activity in Huh7 sensor cells | activation (reporter increase), % at 12.5 µM | Huh7 miR-122 Renilla luciferase sensor, 48 h; neutral wells = 0, positive control = 100 | 340,000 compounds, 0.3% hits;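 active = mean replicate activation score at least 90 and every replicate individually at or above 90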;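 also: higher luciferase means less miR-122 activity so hits act as miR-122 inhibitors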
GSIS activator – primary screen for activators of insulin secretion dependent on glucose, INS-1E cells, GLuc reporter luminescence; INS-1E GLuc reporter insulin secretion, 2-3 h; activation, % at 16.6 µM; 370,000 compounds, 0.61% hits; AID 743287;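 active = lowest replicate activation of at least 40%, so every replicate reaches that level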
EWS-Fli block – EWS/Fli transcriptional activity inhibition; 350,000 compounds, 0.67% hits; A673 NR0B1-luciferase reporter, viability-normalised; AID 651661; inhibition, % at 12.6 µM;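 active = mean inhibition of at least 50% after viability correction, with every replicate also passing that limit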;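 also: firefly luciferase signal divided by Alamar Blue viability fluorescence both relative to DMSO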
C2C12 statin – protects C2C12 myotubes from simvastatin toxicity | ATP luminescence, 48 h; scaled: DMSO 0, geranylgeraniol control 100 | rescue of ATP level, % at 7.49 µM | 330,000 compounds, 0.78% hits;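 active = mean ATP rescue above about 67%, or every replicate alone reaching that limit, limit read from the data, passing the limit was not always enough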;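 also: myotubes were challenged with 10 µM simvastatin during compound exposure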
Hits are given with their value; – = inactive; · = no result shown; [ ] = remark or other dose. Most compounds without a hit are left out; they make up all but 3.1% or so of the library.

SMILES	HIV Env fusion	PAX8 inh HTS	miR-122 sensor	GSIS activator	EWS-Fli block	C2C12 statin
C[C@@H]1CCCCO[C@@H](CN(C)Cc2ccc(Cl)c(Cl)c2)[C@H](C)CN([C@@H](C)CO)C(=O)c2cc(NC(=O)Nc3ccccc3)ccc2O1	–	86	–	–	–	–
CCC(C)[C@H](NC(=O)Nc1ccc(S(N)(=O)=O)cc1)C(=O)OC (stereo partly drawn)	–	–	·	–	–	·
C[C@H]1CCCCO[C@H](CN(C)CC2CC2)[C@@H](C)CN([C@@H](C)CO)C(=O)c2cc(NS(=O)(=O)c3ccc(F)cc3)ccc2O1	–	–	–	–	·	·
O=C(N/N=C/c1c[nH]c2ccccc12)c1[nH]c2ccc(Br)cc2c1-c1ccccc1	–	94	–	–	–	·
NCCCn1c(C(=O)c2cc(Cl)c(N)c(Cl)c2)c2ccc([N+](=O)[O-])cc2[n+]1[O-]	–	70	–	–	55	–
O=C(CNC(=O)c1ccc(Br)cc1)N/N=C/c1cccnc1	–	–	–	–	·	109
CSc1cc(-c2ccc(Cl)cc2)c(C(=O)NC(C)C)s1	·	·	–	·	·	130
Cc1ccccc1N=C1N=C(N)c2ccccc21	–	137.7	–	–	–	·
C[C@H]1CN([C@@H](C)CO)C(=O)c2cccc(NC(=O)C3CCOCC3)c2O[C@@H]1CN(C)C(=O)Nc1ccc(F)cc1	–	–	–	–	–	–
CCc1ccc(C(=O)Nc2nc3ccccc3[nH]2)cc1	–	75.8	–	–	74.9	–
Cc1ccc(S(=O)(=O)CCC(=O)Nc2nc(-c3ccncc3)cs2)cc1	–	–	–	–	–	–
C[C@H]1CN([C@@H](C)CO)C(=O)c2cc(NC(=O)C3CC3)ccc2O[C@@H]1CN(C)CC1CCCCC1	–	–	–	–	–	81
C[C@@H]1CCCCO[C@@H](CN(C)Cc2ccc(C(F)(F)F)cc2)[C@@H](C)CN([C@@H](C)CO)C(=O)c2cc(NS(=O)(=O)c3ccccc3)ccc2O1	–	94.5	–	–	–	·
CC(C)C[C@H]1CNC(=S)N1CC1CCCN1C[C@H](Cc1ccc(O)cc1)N1C[C@H](Cc2ccccc2)N(CC2CCCCCC2)C1=S (stereo partly drawn)	58	–	–	–	–	–
CCC(CO)Oc1cc(NCc2ccccc2)c2ncn(C(C)C)c2c1 (stereo not drawn)	–	–	–	·	–	–
COc1ccc(NC(=O)Nc2ccc3c(c2)C(=O)N([C@@H](C)CO)C[C@H](C)[C@H](CN(C)Cc2ccc4c(c2)OCO4)OCCCC[C@H](C)O3)cc1	82.6[16.7 µM]	–	–	–	–	·
C[C@@H]1CN([C@@H](C)CO)C(=O)c2cc(NC(=O)Cc3cn(C)c4ccccc34)ccc2O[C@H]1CN(C)C	·	–	–	–	·	–
CCC(=O)N1CCc2cc(S(=O)(=O)CCC(=O)NCCc3ccc(OC)c(OC)c3)ccc21	·	·	–	·	·	107
COCCNC(=O)C[C@H]1CC[C@@H]2[C@H](COC[C@@H](O)CN2Cc2cccc(-c3ccncc3)c2)O1	–	–	–	–	–	–
O=C(NCC1CC1)c1ccc(Nc2nc3ccc(Br)cc3[nH]2)cc1	–	–	–	–	–	–
C/C=C/c1ccc2c(c1)O[C@H](CN(C)C(=O)c1ccc(F)cc1)[C@@H](C)CN([C@@H](C)CO)S2(=O)=O	–	–	–	–	–	–
CN1/C(=C\C(=O)COC(=O)c2ccc([N+](=O)[O-])o2)C(C)(C)c2ccccc21	–	–	·	–	–	·
Cc1ccc(S(=O)(=O)Nc2ccc3c(c2)C(=O)N([C@@H](C)CO)C[C@H](C)[C@@H](CN(C)Cc2ccccc2)O3)cc1	–	–	–	–	·	–
Cc1cc(C)c(S(=O)(=O)NCc2ccccn2)cc1C	–	–	101	–	–	–
COc1ccc(CCNC(=O)CCc2ccccc2)cc1OC	–	–	–	60	–	·
SMILES	HIV Env fusion	PAX8 inh HTS	miR-122 sensor	GSIS activator	EWS-Fli block	C2C12 statin
COc1ccc(S(=O)(=O)N(C)C[C@@H]2Oc3ccc(N(C)C)cc3C(=O)N([C@H](C)CO)C[C@@H]2C)cc1	59[16.7 µM]	–	–	–	–	–
O=C1C=C(c2ccc3ncccc3c2)C[C@@H](c2ccc3c(c2)OCO3)C1	–	–	·	–	63	–
CN(C)C(=O)C[C@@H]1CC[C@H]2[C@@H](COC[C@@H](O)CN2CC2CC2)O1	·	–	–	–	–	–
Cc1noc(C)c1NC(=O)Nc1ccc2c(c1)C(=O)N([C@@H](C)CO)C[C@@H](C)[C@H](CN(C)C(=O)CCCN(C)C)OCCCC[C@@H](C)O2	–	–	–	–	–	–
C[C@H](CO)N1C[C@H](C)[C@H](CN(C)Cc2ccc(C(F)(F)F)cc2)Oc2c(NS(=O)(=O)c3cccs3)cccc2C1=O	–	–	–	–	–	–
CCOc1ccc(CNC(=O)C2CCN(c3nnc(C)c4c(C)n(-c5ccc(C)cc5)nc34)CC2)cc1	–	–	–	–	·	–
Cc1ccc(NC(=O)c2ccc(COc3ccc4c(c3)CCC4)cc2)c(C)c1	–	–	·	111	·	·
COCCn1c(SCC(=O)Nc2cc(C)on2)nc2c([nH]c3ccccc32)c1=O	58.8	–	–	–	–	–
O=C(C[C@H]1C[C@H]2c3cc(NC(=O)NC4CCCCC4)ccc3O[C@H]2[C@@H](CO)O1)NCc1ccccc1	–	–	–	–	–	–
OC(c1cccc(OCc2ccccc2)c1)c1nnc(-c2ccccc2)o1 (stereo not drawn)	73	–	–	·	·	146
Cc1ccc(C(=O)O/N=C(\N)c2ccccn2)c(Cl)c1	85.1	105.1	–	–	85.7	–
CCOC(=O)N1CCN(S(=O)(=O)c2ccc(C(=O)NNc3nc4c(C)cccc4s3)cc2)CC1	60	81	–	·	–	–
CO[C@@H]1CN(C)C(=O)c2ccc(NC(=O)c3cccc(Oc4ccccc4)c3)cc2OC[C@H](C)NC[C@H]1C	–	–	·	–	69.9	–
CC(C)CC#Cc1ccc2c(c1)O[C@@H](CN(C)Cc1ccncc1)[C@H](C)CN([C@@H](C)CO)S2(=O)=O	–	87.3	–	–	–	–
O=C(c1ccco1)N1CCN(c2nc(C(F)(F)F)nc3c2nnn3Cc2ccccc2)CC1	67	·	·	–	·	·
C=CC[n+]1c(-c2ccc(OCC)cc2)csc1NNC(=O)Nc1ccccc1	61	·	·	–	·	·
C[C@@H]1CCCCO[C@H](CN(C)C(=O)Nc2cccc3ccccc23)[C@@H](C)CN([C@@H](C)CO)C(=O)c2cc(NC(=O)c3ccncc3)ccc2O1	–	–	–	–	–	–
C[C@@H]1CN([C@H](C)CO)C(=O)c2cc(NC(=O)Nc3cccc4ccccc34)ccc2O[C@@H](C)CCCCO[C@@H]1CN(C)CC1CCCCC1	–	–	–	–	76	·
CCCN(C)C[C@H]1OCCCC[C@H](C)Oc2ccc(NC(=O)CCC(F)(F)F)cc2C(=O)N([C@H](C)CO)C[C@@H]1C	–	–	–	–	–	–
C[C@@H]1CN([C@H](C)CO)C(=O)c2cc(NC(=O)c3ccncc3)ccc2O[C@@H](C)CCCCO[C@@H]1CN(C)S(=O)(=O)c1cccs1	–	–	–	–	–	·
CCOc1ccc(-c2cc(N)n(S(=O)(=O)c3cccc4nsnc34)n2)cc1	63.8	–	–	–	–	–
NCc1csc(Nc2ccc(C(=O)c3ccccc3)cc2)n1	–	–	–	–	52	–
